# Reference: PubChem BioAssay
# Unmarked numbers belong to inactive results. For some assays here: Entries with a potency or affinity are not part of this list. The source made the active and inactive calls.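 How the source made its calls, unless noted: active means primary screen activator hit with a dose response curve and TRPC4 channel activation at any tested dose; inactive means no activation, no dose response, or not a primary hit.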
# Tests used:
# [1] = test system: TRPC4 beta (transient receptor potential cation channel C4), mouse; test: TRPC4 cation channel opening, retest – cell-based, Fluo4 calcium, HEK293 TRPC4beta/mu-opioid, duplicates, 10 µM, confirmation (AID 2426;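 active means fluorescence ratio normalized to control raised more than 50% in primary screen plus both repeat runs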); settings: Fluo4 calcium fluorescence, at 10 µM; stronger effect = higher value
# [2] = test system: transient receptor potential cation channel C4 beta (TRPC4), mouse; test: TRPC4 cation channel opening, second retest – cell-based, second round, Fluo4, HEK293 TRPC4beta/mu-opioid, 1 µM, confirmation (AID 2461;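 active means primary screen active and over 50% activation in each of two duplicate runs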); settings: Fluo4 calcium fluorescence, at 1 µM; stronger effect = higher value
# [3] = test system: TRPC4 (transient receptor potential cation channel C4 beta), mouse; test: potentiation of DAMGO EC20 TRPC4 response – cell-based, second round, Fluo-4, HEK293 TRPC4beta/mu-opioid, 1 µM, confirmation (AID 2554;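 active means primary screen hit whose fluorescence ratio, in both repeats, exceeds the weak agonist control mean by 3 SD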); settings: DAMGO EC20, Fluo-4 calcium flux, at 1 µM; stronger effect = higher value
# [4] = test system: TRPC4 beta (transient receptor potential cation channel C4), mouse; test: potentiation of DAMGO EC20 TRPC4 response – cell-based, Fluo-4, HEK293 TRPC4beta/mu-opioid, confirmation (AID 2555;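 active means primary screen hit whose calcium fluorescence ratio, in both repeats, exceeds the weak agonist control mean by 3 SD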); settings: DAMGO EC20, Fluo-4 calcium flux, at 10 µM; stronger effect = higher value
# [5] = target: Short transient receptor potential channel 4 (Mus musculus) (UniProt Q9QUQ5); test: blockers of DAMGO-evoked TRPC4 calcium flux – cell-based, Fluo4, HEK293 TRPC4beta/mu-opioid, confirmation (AID 2636;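 active means calcium signal cut by more than 3 SD below the full-agonist control yet still positive, in both repeats and the earlier primary screen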); settings: at 10 µM; stronger effect = higher value
# Chain of Short transient receptor potential channel 4 (Mus musculus) (Q9QUQ5 whole entry, looked up): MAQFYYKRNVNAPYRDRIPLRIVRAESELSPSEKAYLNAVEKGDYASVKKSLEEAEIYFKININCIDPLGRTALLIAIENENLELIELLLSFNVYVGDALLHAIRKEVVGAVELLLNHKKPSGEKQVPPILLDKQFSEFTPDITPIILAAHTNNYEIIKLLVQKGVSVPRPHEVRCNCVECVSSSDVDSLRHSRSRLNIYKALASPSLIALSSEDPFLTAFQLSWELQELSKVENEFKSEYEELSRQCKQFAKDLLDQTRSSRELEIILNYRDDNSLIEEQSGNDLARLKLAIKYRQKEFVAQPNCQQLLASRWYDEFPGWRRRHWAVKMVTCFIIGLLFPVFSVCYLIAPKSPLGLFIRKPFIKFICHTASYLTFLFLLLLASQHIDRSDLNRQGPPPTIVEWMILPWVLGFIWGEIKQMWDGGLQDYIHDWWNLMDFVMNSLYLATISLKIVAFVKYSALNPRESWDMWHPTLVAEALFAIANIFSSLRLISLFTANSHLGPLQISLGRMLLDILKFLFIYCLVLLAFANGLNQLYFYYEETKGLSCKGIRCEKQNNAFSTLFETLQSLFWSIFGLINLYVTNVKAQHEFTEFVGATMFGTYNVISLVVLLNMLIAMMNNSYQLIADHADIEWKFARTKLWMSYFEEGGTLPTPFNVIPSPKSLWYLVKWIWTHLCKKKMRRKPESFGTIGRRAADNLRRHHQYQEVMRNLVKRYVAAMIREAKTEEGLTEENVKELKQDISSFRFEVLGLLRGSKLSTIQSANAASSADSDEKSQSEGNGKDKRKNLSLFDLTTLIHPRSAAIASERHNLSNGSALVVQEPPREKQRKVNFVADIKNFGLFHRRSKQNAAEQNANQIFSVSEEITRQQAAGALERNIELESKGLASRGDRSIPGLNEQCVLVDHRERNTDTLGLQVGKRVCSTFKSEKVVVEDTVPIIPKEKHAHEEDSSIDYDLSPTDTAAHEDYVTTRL
# [6] = target: Short transient receptor potential channel 4 (Mus musculus) (UniProt Q9QUQ5); test: blockers of DAMGO-evoked TRPC4 calcium flux – cell-based, second round, Fluo4, HEK293 TRPC4beta/mu-opioid, 1 µM, confirmation (AID 2637;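 active means calcium signal ratio cut to more than 3 SD under the fully stimulated control mean yet still positive, in both repeats and the primary screen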); settings: at 1 µM; stronger effect = higher value
# [7] = target: Short transient receptor potential channel 4 (Mus musculus) (UniProt Q9QUQ5); test: calcium entry via TRPC4 opening agents – cell-based, HEK293 TRPC4/mu-opioid, Fluo-4 calcium, dose response (AID 434937)
# [8] = target: Short transient receptor potential channel 4 (Mus musculus) (UniProt Q9QUQ5); test: potentiation of DAMGO-evoked TRPC4 calcium signal – cell-based, HEK293 TRPC4/mu-opioid, Fluo-4 calcium, EC20 DAMGO, dose response (AID 434941;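 active means earlier screen potentiator hit that boosts the TRPC4 ion channel at some dose, with a dose response; inactive means no potentiation, no dose response, or not a prior hit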;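 further: calcium entry triggered by an EC20 dose of DAMGO at the co-expressed mu-opioid receptor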)
# [9] = target: Short transient receptor potential channel 4 (Mus musculus) (UniProt Q9QUQ5); test: block of DAMGO-driven TRPC4 calcium entry – cell-based, HEK293 TRPC4/mu-opioid, Fluo-4 calcium, dose response (AID 434942;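 active means primary screen inhibitor hit that blocks the TRPC4 channel at some tested dose, yielding a dose curve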)
# [10] = target: Short transient receptor potential channel 6 (Mus musculus) (UniProt Q61143); test: TRPC6 blockade by TRPC4 inhibitor hits – cell-based, HEK293, membrane potential dye, duplicate, selectivity assay for TRPC4 inhibitor project, confirmation (AID 434948;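 active means active in primary screen and both duplicates, each dropping signal beyond three positive-control SD with fluorescence still positive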); settings: HEK293 TRPC6, membrane potential dye fluorescence, at 10 µM, stimulated with maximal-effect acetylcholine; stronger effect = higher value
# Chain of Short transient receptor potential channel 6 (Mus musculus) (Q61143 whole entry, looked up): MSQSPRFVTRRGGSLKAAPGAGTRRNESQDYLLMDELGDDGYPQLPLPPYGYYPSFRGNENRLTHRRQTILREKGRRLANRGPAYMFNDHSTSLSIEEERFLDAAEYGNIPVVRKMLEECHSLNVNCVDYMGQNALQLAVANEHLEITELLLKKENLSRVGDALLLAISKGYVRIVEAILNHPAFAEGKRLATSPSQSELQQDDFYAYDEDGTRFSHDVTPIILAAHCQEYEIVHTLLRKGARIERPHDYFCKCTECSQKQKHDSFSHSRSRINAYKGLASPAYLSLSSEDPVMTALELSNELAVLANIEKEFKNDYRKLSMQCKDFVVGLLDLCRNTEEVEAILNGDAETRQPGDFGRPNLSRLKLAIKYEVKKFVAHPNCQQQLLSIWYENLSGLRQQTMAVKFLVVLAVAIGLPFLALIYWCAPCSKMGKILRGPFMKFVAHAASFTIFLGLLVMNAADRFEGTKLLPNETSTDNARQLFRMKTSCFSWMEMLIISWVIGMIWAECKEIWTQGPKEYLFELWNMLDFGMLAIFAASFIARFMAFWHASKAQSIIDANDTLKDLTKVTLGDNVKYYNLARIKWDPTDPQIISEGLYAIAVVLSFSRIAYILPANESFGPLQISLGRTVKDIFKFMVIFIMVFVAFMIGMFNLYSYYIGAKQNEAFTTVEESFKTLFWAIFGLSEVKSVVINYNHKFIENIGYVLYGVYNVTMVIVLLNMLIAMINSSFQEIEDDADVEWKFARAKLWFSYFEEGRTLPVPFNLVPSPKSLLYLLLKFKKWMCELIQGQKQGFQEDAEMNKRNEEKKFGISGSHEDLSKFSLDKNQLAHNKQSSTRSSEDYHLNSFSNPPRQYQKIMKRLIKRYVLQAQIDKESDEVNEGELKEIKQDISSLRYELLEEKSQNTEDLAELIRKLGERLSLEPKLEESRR
# [11] = target: Short transient receptor potential channel 6 (Mus musculus) (UniProt Q61143); test: TRPC6 opening by TRPC4 activator hits – cell-based, HEK293, membrane potential dye, duplicate, selectivity assay for TRPC4 activator project, confirmation (AID 434950;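 active means membrane potential signal rise above negative control mean plus 3 SD in both duplicates, also active in the earlier TRPC4 screen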); settings: HEK293 TRPC6, membrane potential fluorescence, at 10 µM; activation: stronger effect = higher value; outcome: activation
# [12] = target: Short transient receptor potential channel 6 (Mus musculus) (UniProt Q61143); test: positive modulators of mouse TRPC6 channel – HEK293 cells, membrane potential dye, duplicate, selectivity assay for TRPC4 potentiator project, confirmation (AID 434952;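 active means compound raising the membrane signal above positive-control mean plus 3 SD in both repeats, and a primary screen hit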); settings: HEK293 TRPC6, membrane potential dye fluorescence, at 10 µM, maximal acetylcholine added after compound; stronger effect = higher value
# [13] = target: Short transient receptor potential channel 4 (Mus musculus) (UniProt Q9QUQ5); test: calcium flux activators in TRPC4/5HT1a cells, counter-screen for TRPC4 activator project, cell-based, second counter screen, HEK293 TRPC4/5HT1a, Fluo-4 (AID 434977;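 active means calcium signal rise above buffer-control mean plus 5 SD in both duplicates, and also a hit in the primary screen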); settings: Fluo-4 calcium flux, at 10 µM; stronger effect = higher value
# [14] = serotonin-gated TRPC4 signal block – cell-based, second counter screen, HEK293 TRPC4/5HT1a, Fluo-4, counter-screen for TRPC4 inhibitor project, confirmation (AID 434978;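 active means primary screen active whose calcium signal fell more than 3 SD beyond the full-serotonin control mean in both duplicate plates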;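 further: serotonin given first at submaximal then at maximal dose after compound preincubation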); settings: Fluo-4 calcium flux, at 10 µM, serotonin added to trigger calcium flux; stronger effect = higher value
# [15] = test system: TRPC4 (mouse), co-expressed with 5HT1a in HEK293; test: enhancement of serotonin-evoked TRPC4 response – cell-based, second counter screen, HEK293 TRPC4/5HT1a, Fluo-4, counter-screen for TRPC4 potentiator project, confirmation (AID 434979;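 active means signal rise over 3 SD above mean of control wells given weak agonist, in both repeats and first screen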); settings: Fluo-4 calcium flux, at 10 µM, serotonin added at its EC20 dose; stronger effect = higher value
# [16] = nonspecific calcium rise without TRPC4 – cell-based, HEK293 mu-opioid receptor line, counter-screen for TRPC4 activator project, confirmation (AID 449723;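 active means hit in primary screen, with calcium signal over 5 SD above buffer well mean in both duplicates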;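 further: counter screen cells carry the mu-opioid receptor alone and lack TRPC4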); settings: HEK293 mu-opioid cells, Fluo-4 calcium fluorescence, at 10 µM; stronger effect = higher value
# [17] = nonspecific potentiation of DAMGO calcium response – cell-based, HEK293 mu-opioid receptor line, counter-screen for TRPC4 allosteric potentiator project, confirmation (AID 449724;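 active means calcium signal rise more than 3 SD above the low-dose agonist control mean, in both duplicate plates and the primary screen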); settings: HEK293 mu-opioid receptor cells, Fluo-4 calcium flux, at 10 µM, compound added before EC20 DAMGO stimulus; stronger effect = higher value
Compound,outcome [1],outcome [2],outcome [3],outcome [4],outcome [5],outcome [6],outcome [7],outcome [8],outcome [9],outcome [10],outcome [11],outcome [12],outcome [13],outcome [14],outcome [15],outcome [16],outcome [17],potentiation [4],potentiation [15]
CCOCCCn1cnc2c(c1=O)c1nc3ccccc3nc1n2-c1ccc(C)cc1,inactive,inactive,inactive,inactive,inactive,inactive,inactive,inactive,inactive,inactive,inactive,inactive,inactive,inactive,inactive,inactive,inactive,,
O=C(c1ccccc1F)N1CCN(c2ccc([N+](=O)[O-])c3cccnc23)CC1,inactive,inactive,inactive,,inactive,inactive,inactive,inactive,inactive,inactive,inactive,inactive,inactive,inactive,,inactive,inactive,18% (active),16.5% (active)
CC(C)OC(=O)C1CC=CCC1C(=O)Nc1ccc(Cl)cc1 (centres undefined),inactive,inactive,inactive,inactive,inactive,inactive,inactive,inactive,inactive,inactive,inactive,inactive,inactive,inactive,inactive,inactive,inactive,,
CC(C)c1ccc(C(C)NCCS(=O)(=O)c2ccc(Br)cc2)cc1 (centres undefined),inactive,inactive,inactive,inactive,inactive,inactive,inactive,inactive,inactive,inactive,inactive,inactive,inactive,inactive,,inactive,inactive,,21.2% (active)
CC(C)Cc1nc(Cl)c(C#N)c2c1CCCC2,inactive,inactive,inactive,inactive,inactive,inactive,inactive,inactive,inactive,inactive,inactive,inactive,inactive,inactive,inactive,inactive,inactive,,
Cc1ccc(/C=C/C(=O)NC2CCCCCCC2)o1,inactive,inactive,inactive,,inactive,inactive,inactive,inactive,inactive,inactive,inactive,inactive,inactive,inactive,,inactive,inactive,16% (active),19.1% (active)
O=C(O)c1ccc(NC(=O)c2cn(-c3ccccc3)nc2-c2ccc(Br)cc2)cc1,inactive,inactive,inactive,inactive,inactive,inactive,inactive,inactive,inactive,inactive,inactive,inactive,inactive,inactive,inactive,inactive,inactive,,
